The results in this text go back to PubChem BioAssay (NCATS).

Results filed as inconclusive are left out. A number with no mark means an inactive call. Calls of active or inactive are those of the source. The call rests on the fitted dose curve; in most records, active means well fitted activation curve with a large enough effect; inconclusive means small, poorly fitted or top-dose-only effect; inactive means no such curve, though single readings can be large or run the other way.
Potency means the concentration at half of the fitted maximal effect.

For this assay, the target named is Cellular tumor antigen p53 (Homo sapiens) (UniProt P04637). The assay is described as follows: Primary qHTS for small molecule compounds that upregulate eGFP-tagged delta133p53alpha (in N-terminal) cells. (AID 2060322). Further: nearly all actives have a fitted effect of over 75% in size.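 On activation: series mostly up to about 56 µM; 0% = DMSO vehicle and 100% = reference activator.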 The note with it: NCI-H358 eGFP-delta133p53alpha fluorescence, 24 h; activation: stronger effect = higher value. The method, boiled down: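 NCI-H358 cells pre-induced 24 h with 10 ng/ml doxycycline to express N-terminal eGFP-delta133p53alpha, then dosed 24 h at 37C without doxycycline; fixed, Hoechst-stained, GFP intensity by laser scanning cytometry, normalized to DMSO (0%) and 57.5 uM 5-azacytidine (100%).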
Chain of Cellular tumor antigen p53 (Homo sapiens) (P04637 whole entry, looked up): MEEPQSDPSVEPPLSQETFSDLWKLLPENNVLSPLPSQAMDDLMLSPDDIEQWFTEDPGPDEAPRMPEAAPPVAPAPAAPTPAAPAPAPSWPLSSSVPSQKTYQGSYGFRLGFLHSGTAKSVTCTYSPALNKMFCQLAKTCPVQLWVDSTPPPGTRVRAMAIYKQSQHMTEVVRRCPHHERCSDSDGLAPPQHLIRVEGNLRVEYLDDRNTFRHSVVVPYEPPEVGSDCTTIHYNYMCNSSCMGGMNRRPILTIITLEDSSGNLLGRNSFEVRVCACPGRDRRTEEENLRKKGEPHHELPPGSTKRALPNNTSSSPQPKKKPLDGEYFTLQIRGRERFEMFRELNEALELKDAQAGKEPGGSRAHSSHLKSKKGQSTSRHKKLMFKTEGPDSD
Take `O=C(N[C@H]1N=C(c2ccccc2F)c2cccc3c2N(CC3)C1=O)c1cc2ccccc2[nH]1`: the activation is 6.33%.
As to `CC[C@@H]1C[C@H]2CC[C@H](O2)[C@H](C)C(=O)O[C@@H](C)C[C@@H]2CC[C@@H](O2)[C@@H](C)C(=O)O[C@H](C)C[C@H]2CC[C@H](O2)[C@H](C)C(=O)O[C@@H](C)C[C@@H]2CC[C@@H](O2)[C@@H](C)C(=O)O1`, the activation is -13.7%.
The same measure, in the same setting: the figure for `CC[C@H]1CN2CC[C@H]1C[C@H]2[C@H](O)c1ccnc2ccc(OC)cc12` is 7.14%; for `CC(=O)O[C@@H]1[C@H]2CC[C@H]3[C@@](C)(O)[C@@H]4C[C@H](O)C(C)(C)[C@@]4(O)[C@H](O)C[C@@]13C[C@@]2(C)O` it is 6.87%.
For `COC(=O)C1(C)CCC(O)C2(C)c3cc(O)c(C(C)C)cc3C(O)C(OC(C)=O)C12` (stereo not given), the activation was -2.68%.
As to `COc1ccc(CN(C(=O)[C@@H](N)Cc2c(C)cc(C(N)=O)cc2C)[C@@H](C)c2ncc(-c3ccccc3)[nH]2)cc1C(=O)O`, the activation was 12.3%.
Regarding `CC(=O)OC[C@]12C[C@H](O)C(C)=C[C@H]1O[C@@H]1[C@H](O)[C@@H](OC(C)=O)[C@@]2(C)[C@]12CO2`, the Potency was 0.083 µM (active).
Turning to `CC12CCC3C(CCC4(O)CC(O)CCC34C=O)C1(O)CCC2C1=CC(=O)OC1` (stereo not given), the Potency is 10.7 µM (active).
In the case of `CC1=CC2(O)/C=C/C(C)(O)C(O)C(O)/C=C/C(=O)OC23C(=O)NC(CC(C)C)C3C1C` (stereo not given), the activation is 0.763%.
In the case of `C=C1C[C@]2(O)[C@@]3(C)CCC(=O)C(C)(C)C3=C(O)C(=O)[C@@]2(C)[C@@H]2C(=O)O[C@@](C)(C(=O)OC)C(=O)[C@@]12C`, the activation was -4.58%.
